Rows were chosen to be rich in hits. Some 1.5% of all compounds tested hit in one or more screens of this group.
RAD54 inh = blocks human RAD54 Holliday junction branch migration; Q92698; FAM/BHQ fluorescence; inhibition, % at 10.4 µM; 360,000 compounds, 0.14% hits; AID 602329;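 active = mean normalized replicate activity at least 40 and at least half of replicates scoring 40 or more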;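 also: 0% = median of neutral control wells and 100% = median of positive control wells; inhibitors cause a drop in the FAM fluorescence signal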
CendR NRP1 mod = alters CendR peptide binding to human NRP-1 | FAM-RPARPAR peptide binding to NRP-1, fluorescence polarization | inhibition, % at 25 µM | 360,000 compounds, 0.85% hits;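 active = inhibition or corrected inhibition above about 18%, plus a signal ratio from 0.5 to 1.5, limit read from the data, passing the limit was not always enough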
Target sequence (O14786 whole entry, looked up): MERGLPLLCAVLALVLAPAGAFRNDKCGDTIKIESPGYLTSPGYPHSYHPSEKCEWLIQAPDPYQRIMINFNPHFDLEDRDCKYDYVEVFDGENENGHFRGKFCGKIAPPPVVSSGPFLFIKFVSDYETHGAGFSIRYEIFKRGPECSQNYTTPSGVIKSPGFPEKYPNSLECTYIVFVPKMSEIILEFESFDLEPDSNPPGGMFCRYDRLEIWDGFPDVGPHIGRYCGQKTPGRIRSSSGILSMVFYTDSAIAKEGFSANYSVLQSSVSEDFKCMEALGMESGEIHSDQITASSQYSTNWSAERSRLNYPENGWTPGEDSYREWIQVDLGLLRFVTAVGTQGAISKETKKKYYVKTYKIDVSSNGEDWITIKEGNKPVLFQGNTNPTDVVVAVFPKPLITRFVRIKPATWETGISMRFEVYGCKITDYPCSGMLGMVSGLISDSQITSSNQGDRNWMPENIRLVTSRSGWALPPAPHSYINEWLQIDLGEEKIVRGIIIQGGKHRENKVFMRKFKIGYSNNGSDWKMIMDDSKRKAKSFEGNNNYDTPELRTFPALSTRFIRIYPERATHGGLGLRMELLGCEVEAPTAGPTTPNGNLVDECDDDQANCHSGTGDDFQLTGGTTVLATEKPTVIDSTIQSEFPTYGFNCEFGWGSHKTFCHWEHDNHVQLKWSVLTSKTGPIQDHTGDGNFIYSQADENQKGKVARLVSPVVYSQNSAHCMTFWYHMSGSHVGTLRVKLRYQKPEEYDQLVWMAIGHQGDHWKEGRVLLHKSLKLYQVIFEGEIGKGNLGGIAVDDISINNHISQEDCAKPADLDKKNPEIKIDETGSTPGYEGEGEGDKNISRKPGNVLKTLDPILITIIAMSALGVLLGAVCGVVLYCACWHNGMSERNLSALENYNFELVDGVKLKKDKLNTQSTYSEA
miR-122 sensor = blocks miR-122 activity in Huh7 sensor cells. Huh7 miR-122 Renilla luciferase sensor, 48 h; neutral wells = 0, positive control = 100. activation (reporter increase), % at 12.5 µM. 340,000 compounds, 0.3% hits. AID 602342;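 active = mean replicate activation score at least 90 and every replicate individually at or above 90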;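 also: higher luciferase means less miR-122 activity so hits act as miR-122 inhibitors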
N-glyco inh = blocks N-linked glycosylation in D54 reporter cells; reporter increase, % at 12.5 µM; 360,000 compounds, 0.23% hits; D54 ERlucT glycosylation luciferase reporter, 24 h; percent of 100 nM tunicamycin response; AID 588692;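 active = mean luciferase reporter signal, scaled so untreated is 0 and the glycosylation-blocking control 100, at or above a set limit in every replicate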;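 also: luciferase carries N-glycosylation sites so blocking glycosylation raises the light; 0% = median of neutral control wells and 100% = median of 100 nM tunicamycin wells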
RAD52 inh = RAD52 (human) annealing inhibition | P43351 | recombinant RAD52 DNA annealing, FRET fluorescence | inhibition, % at 18.7 µM | 360,000 compounds, 0.46% hits;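 active = every replicate showing at least 50% inhibition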
FID counter = counter-screen for HCV NS3 helicase inhibitors: DNA intercalator displacement | DNA fluorescent intercalator displacement, fluorescence | inhibition, % at 7.9 µM | 290,000 compounds, 0.17% hits | AID 1845; in the data active = inhibition above about 37%;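 also: 0% = vehicle and 100% = reference compound; higher means more ethidium bromide displaced from hairpin DNA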
Numbers without * were called inactive; · = no result shown; [ ] = another dose, or the depositor's remark.

SMILES	RAD54 inh	CendR NRP1 mod	miR-122 sensor	N-glyco inh	RAD52 inh	FID counter
O=C(c1ccccc1F)N1C[C@@H]2O[C@H](CNS(=O)(=O)c3ccccc3)CC[C@@H]21	·	·	·	·	59*	·
O=C1OC[C@@H](c2ccccc2)n2cc(/C=C/c3ccccc3)cc21	-2	·	·	·	4	·
COCC(=O)Nc1ccc2c(c1)C(=O)N(C)[C@@H]1CC[C@@H](CC(=O)NCCc3ccccc3)O[C@@H]1CO2	0	·	-1[16.7 µM]	·	3	·
Cc1nn(C)c(C)c1S(=O)(=O)N(CC(=O)NCCCOC(C)C)c1ccc(C(C)C)cc1	0	1	-1	3	·	-30
Cc1ccc(SCCNC(=O)c2ccc(C)c(S(=O)(=O)Nc3cccc(C)c3)c2)cc1	3	-10	105*	-7	·	-15
CN(C)CCCN(C(=O)c1ccc(N2C(=O)CCC2=O)cc1)c1nc2c(F)cccc2s1	6	6	8	0	2	6
C[C@@H]1CN([C@@H](C)CO)C(=O)c2cc(NC(=O)Cn3cnnn3)ccc2O[C@H]1CN(C)CC1CCCCC1	6	·	-7[16.7 µM]	·	-22	·
C[C@H](NC(=O)c1[nH]cnc1C(=O)Nc1ccccc1)c1ccccc1	-2	26*	6	5	-15	·
Cc1cccc2sc(N(CCCN(C)C)C(=O)c3ccc(C(=O)c4ccccc4)cc3)nc12	3	0	0	0	35	38*
COc1ccc(OC)c(NC(=O)c2sc3nc(Cc4ccccc4)cc(C(F)(F)F)c3c2N)c1	-21	24*	-6	1	·	-1
Cc1nc(NC2=NCN(CCCN3CCOCC3)CN2)nc2c(C)cccc12	81*	-13	19	6	·	14
Cc1ccc(NS(=O)(=O)c2cc(C(=O)NCCSc3ccc(C)cc3)ccc2C)cc1	1	-2	115*	-5	·	-17
CC(=O)NC(Cc1ccc(F)c(F)c1)C(=O)NC1CCN(C(=O)c2ccc(Cl)cc2)CC1 (configuration not stated)	2	0	-2	0	-20	-27
COc1cc(CC(=O)OCC(=O)N2CCCCC2C)cc(OC)c1OC (configuration not stated)	4	2	·	2	5	-12
C[C@@H]1CN([C@H](C)CO)C(=O)Cc2cc(NC(=O)Nc3ccc(F)cc3)ccc2O[C@H]1CN(C)C(=O)Nc1ccc(C(F)(F)F)cc1	0	·	-2[16.7 µM]	·	·	·
C#Cc1ccc([C@@H]2C=C(C(=O)NC3CC3)O[C@H](OCC)[C@H]2CCCO)cc1	-5	18	-7	3	-20	·
C[C@H]1CN([C@@H](C)CO)C(=O)c2cccc(NC(=O)c3ccncc3)c2O[C@@H]1CN(C)CC1CCCCC1	-4	·	91*[16.7 µM]	·	-2	·
COc1ccccc1NS(=O)(=O)c1cc(NC(=O)C(C)(C)C)ccc1N1CCOCC1	·	-2	86	-2	-12	·
Cc1ccc(C)c(NC(=S)NCCCN2CCOCC2)c1	·	-5	·	0	6	2
CC(=O)Nc1cc(S(=O)(=O)Nc2cccc(C)c2)c(C)cc1C	0	-1	144*	-2	·	3
Cc1cc(C(=O)N/N=C/c2cc(Br)cc(Br)c2OC(=O)c2cccc(F)c2)n[nH]1	·	20*	-1	-2	-26	-5
COC(C[C@H]1O[C@H]1[C@@H](O)[C@H](C)OCc1ccccc1)OC	1	1	15	1	-13	·
O=c1c2[nH]c3ccc(F)cc3c2ncn1CCCN1CCOCC1	7	47*	·	-2	·	2
O=C(CN(Cc1cccs1)S(=O)(=O)c1ccc(S(=O)(=O)NC2CCCCC2)cc1)Nc1ccccc1	1	-1	132*	-5	·	-10
COc1ccccc1NC(=O)C1=C(C)NC(=O)NC1c1ccccc1F (configuration not stated)	-14	20*	-4	0	-12	-7
SMILES	RAD54 inh	CendR NRP1 mod	miR-122 sensor	N-glyco inh	RAD52 inh	FID counter
COc1ccc(-c2c(C#N)c(N)nc3c2CCc2ccccc2-3)cc1OC	·	·	·	·	·	-29
Cc1ccc(C(=O)c2c(NC(=O)CSc3nnc(N)s3)sc3c2CCCC3)cc1	0	33*	-2	-1	-30	-33
O=S(=O)(c1cccs1)N1CCN(S(=O)(=O)c2cccs2)CC1	·	7	·	-1	-11	1
O=C(Nc1ccc2c(c1)OCO2)N[C@@H]1CC[C@H](CCNC(=O)C2CC2)O[C@H]1CO	-1	·	1[16.7 µM]	·	4	·
CCC(C)[C@H](NC(=O)Nc1ccccc1F)C(=O)OC (some centres not stated)	·	22*	·	2	-2	-5
CCOC(=O)C1=NOC(Cn2cc(C#N)c(=O)n(C)c2=O)C1 (configuration not stated)	-2	36*	3	1	2	1
CCN1CCN(Cc2ccc(NC(=O)c3ccc(C)c(NC(=O)c4cccc(-c5cn[nH]c(=O)c5)c4)c3)cc2C(F)(F)F)CC1	4	4	·	-4	·	40*
Cc1ccc(C(=O)N/C(=C/c2cccs2)C(=O)NCCc2c[nH]c3ccccc23)cc1	-11	-11	-2	55*	-11	-21
NCCCC[C@H]1CNC(=O)C(=O)N1CCCCC1CCCCC1	2	1	3	1	0	·
COc1cc2c(NCCCCCO)ncnc2c(OC)c1OC	-4	-7	-1	6	-8	·
CCCC#Cc1cnc2c(c1)C(=O)N([C@@H](C)CO)C[C@@H](C)[C@@H](CN(C)C(=O)NCCC)O2	-3	·	20[16.7 µM]	·	-2	·
COC(=O)c1ccncc1C(=O)Nc1ccc(Oc2ncc(C(F)(F)F)cc2Cl)cc1	·	5	·	0	-12	-29
C#CC[N+](C)(C)CCCCCCCCCCCC	·	-12	·	144*	33	17
CSC(=S)NN=C(C)c1cccc(C)n1	·	27*	7	-8	-8	·
Nc1c(S(=O)(=O)O)cc(NC(=O)c2ccccc2)c2c1C(=O)c1ccccc1C2=O	-3	27*	-1	0	-35	34
O=C(NNS(=O)(=O)c1ccccc1[N+](=O)[O-])c1ccccc1Cl	·	4	·	2	-2	10
COc1ccc(Nc2nc(N3CCCC3)nc3ccccc23)c(OC)c1	100*	9	-28	99*	·	31
COc1ccc2c(c1)[C@H]1[C@H](CO2)[C@H](c2ccccc2)[C@]2(C)C(=O)Nc3cc(F)ccc3C(=O)N12	0	9	-9	41*	11	·
COc1ccc(C)cc1Nc1n[n+](-c2ccccc2)c(-c2cc(OC)c(OC)cc2Br)s1	-10	6	1	1	28	-33
CCN1CCN(Cc2ccc(NC(=O)c3ccc(C)c(NC(=O)c4ccno4)c3)cc2C(F)(F)F)CC1	-9	2	-8	-10	8	·
CCCCn1nc2cc(C(=O)NCc3cc(C(F)(F)F)cc(C(F)(F)F)c3)ccc2c1OC	-1	27*	-6	3	-17	-11
Cc1cccc(/C=C/c2onc(C)c2[N+](=O)[O-])n1	·	·	·	·	-6	·
CCC(=O)Nc1ccc2c(c1)OC[C@H](C)N(C(=O)CC)C[C@H](C)[C@H](OC)CN(C)C2=O	·	·	-26[16.7 µM]	·	·	·
COCCn1c(SCC(=O)c2ccc(F)cc2)nnc1C(C)C	-16	24*	-3	-1	·	2
O=S(=O)(c1ccc(F)cc1)N1CCCCN2[C@@H](CO)[C@H](c3ccc(-c4ccccc4F)cc3)[C@@H]2C1	-6	·	-2[16.7 µM]	·	59*	·
CN1CCN(CCC=C2c3ccccc3Sc3ccc(S(=O)(=O)N(C)C)cc32)CC1	2	3	0	0	49	·
